ADAM17 inh: inhibits human ADAM17; P78536; recombinant ADAM17, EDANS/DABCYL FRET peptide cleavage; inhibition, % at 6.95 µM; 370,000 compounds, 0.83% hits;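 active means inhibition above the mean of compounds lying between control limits plus 3 SD, set per campaign, cut at about 8.5% in these data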
HGIII-sPLA2 inh: Inhibits HGIII-sPLA2 liposome hydrolysis, primary screen. QFRET BODIPY PC-A2 liposome hydrolysis, fluorescence. inhibition, % at 12.2 µM. 370,000 compounds, 0.56% hits. AID 743126;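 active means inhibition above mean plus 3 SD of compounds lying within the high and low control bounds, cut at about 19% in these data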
ADAM10 inh: inhibitors of human ADAM10 | recombinant ADAM10, EDANS/DABCYL FRET peptide cleavage, 3 h | inhibition, % at 7 µM | O14672 | 370,000 compounds, 0.62% hits;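 active means inhibition above a per-campaign cutoff equal to the mean of compounds falling between control-based bounds plus 3 SD, cut at about 20% in these data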
proKLK7 act: activates the human kallikrein-7 zymogen; P49862; purified proKLK7, EDANS-DABCYL substrate fluorescence; 100% is mature enzyme control, 0% vehicle; activation, % at 7 µM; 370,000 compounds, 0.9% hits;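 active means activation above the mean of all tested compounds plus 3 SD, computed per campaign excluding outliers beyond control limits, cut at about 13% in these data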
Target sequence (P49862 whole entry, looked up): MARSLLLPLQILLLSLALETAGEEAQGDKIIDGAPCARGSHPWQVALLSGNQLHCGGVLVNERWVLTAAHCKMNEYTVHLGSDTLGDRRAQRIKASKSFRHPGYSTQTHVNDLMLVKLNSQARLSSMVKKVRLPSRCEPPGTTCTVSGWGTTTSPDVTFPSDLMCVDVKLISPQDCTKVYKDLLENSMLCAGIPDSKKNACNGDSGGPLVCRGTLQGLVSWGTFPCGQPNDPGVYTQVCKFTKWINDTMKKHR
NRP1-CendR mod: alters CendR peptide binding to human NRP-1. O14786. FAM-RPARPAR peptide binding to NRP-1, fluorescence polarization. inhibition, % at 25 µM. 360,000 compounds, 0.85% hits. AID 602438;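 active means inhibition or corrected inhibition above about 18%, plus a signal ratio from 0.5 to 1.5, limit read from the data, passing the limit was not always enough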
ADAM10 counter: ADAM10 inhibition, counter-screen for ADAM17 exosite hits; 2,900 compounds, 47% hits; recombinant ADAM10, EDANS/DABCYL FRET peptide cleavage, 3 h; shares compounds with ADAM17 inh; inhibition, % at 6.95 µM; AID 743256;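 active means mean inhibition over the triplicate runs exceeds the activity threshold set in the earlier primary screen, cut at about 20% in these data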
ADAM17 confirm: confirmation of inhibitors of human ADAM17. 2,900 compounds, 65% hits. recombinant ADAM17, EDANS/DABCYL QFRET peptide cleavage. AID 743257. shares compounds with ADAM17 inh. inhibition, % at 6.95 µM;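 active means mean inhibition across replicates above the hit cutoff set in the primary screen, cut at about 8.5% in these data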
Large screens that a line does not name were inactive (follow-up assays come after a bar, where shown). Shown are actives, neighbours in structure and some others; about 3.4% of the full set was active somewhere.

CCOc1ccc(NC(=O)CN2CCCC2c2cccs2)cc1S(=O)(=O)N1CCCC1 (centres undefined)	none
O=C1/C(=C\c2ccccn2)SC(=S)N1Nc1ncc(C(F)(F)F)cc1Cl	none (no result: ADAM17 inh, HGIII-sPLA2 inh, ADAM10 inh, proKLK7 act)
COc1cc(OC)c2ccc(=O)oc2c1C(CCN1CCCC1)c1ccc(N(C)C)cc1 (centres undefined)	none
Cc1ccccc1CN1CCCCC(NC(=O)c2ccc(Br)cc2)C1=O (centres undefined)	none (no result: NRP1-CendR mod)
COc1ccc(-c2c(C(=O)c3ccccc3)[nH]c(N)c2C(=O)c2c[nH]c3ccccc23)cc1OC	none (no result: proKLK7 act, NRP1-CendR mod)
CCOc1cc2c(C#N)c(N3CCCC3)nc(N)c2c(N)n1	none
COc1ccc(-n2nnnc2SCC(=O)c2cccc(OC)c2)cc1	ADAM17 inh 10 | ADAM10 counter inactive | ADAM17 confirm inactive
Oc1ccc(C[C@H]2CNC(=S)N2CC2CCCN2C[C@H](Cc2ccccc2)N2C[C@H](Cc3ccc(O)cc3)N(CCc3ccccc3)C2=S)cc1 (some centres undefined)	ADAM17 inh 10 | ADAM10 counter 44 | ADAM17 confirm 22
COc1ccc(Oc2c(Cl)cnn(-c3cc(C)cc(C)c3)c2=O)cc1	none (no result: proKLK7 act, NRP1-CendR mod)
CCc1ccc(NC2=CC(=O)CC(c3ccco3)C2)cc1 (centres undefined)	ADAM17 inh 9.6 | ADAM10 counter inactive | ADAM17 confirm inactive
Nc1c(C(=O)N2CCN(c3ccccc3)CC2)nnn1Cc1ccc(Cl)cc1	none (no result: NRP1-CendR mod)
CN(C)c1cccc(/C=C2\CC3(OC(=O)C4CCCC4)CCCN2C3)c1 (centres undefined)	none (no result: NRP1-CendR mod)
COc1ccc(NC(=O)c2cc3sccc3n2Cc2ccc(F)cc2)cc1OC	ADAM17 inh 9.8 | ADAM10 counter inactive | ADAM17 confirm inactive
COC(=O)c1ccc(CSc2nc3c(c(=O)n2-c2ccc(C)cc2)SCC3)o1	ADAM17 inh 12 | ADAM10 counter inactive | ADAM17 confirm inactive
COc1ccc(NS(=O)(=O)c2cc(OC)ccc2NC(=O)c2cc(C)oc2C)cc1	ADAM17 inh 8.8 | ADAM10 counter inactive | ADAM17 confirm inactive
COc1ccc(-c2csc(NC(=O)COc3ccc(N(C)S(=O)(=O)c4ccc(C)cc4)cc3)n2)cc1	ADAM17 inh 9.9 | ADAM10 counter inactive | ADAM17 confirm inactive
CC(C)(C)c1ccc(-c2nnc(SCC(=O)Nc3ccccc3-c3ccccc3)n2Cc2ccco2)cc1	ADAM17 inh 11 (no result: NRP1-CendR mod) | ADAM10 counter 20 | ADAM17 confirm 17
O=S1(=O)CCOC[C@H](Cc2ccccc2)N1Cc1cccc(C(F)(F)F)c1	ADAM17 inh 11 | ADAM10 counter inactive | ADAM17 confirm inactive
Cc1cc2nc(/C=C/c3nc4cc(C)c(C)cc4[nH]3)[nH]c2cc1C	none
CN(C)c1ccc(N=Nc2ccccc2C(=O)OCC(=O)N2CCCCCC2)cc1	ADAM17 inh 13 | ADAM10 counter inactive | ADAM17 confirm 8.7
Cc1ccc(C(=O)NC2CCCCN(C(C)C)C2=O)cc1 (centres undefined)	none (no result: NRP1-CendR mod)
Nc1[nH]c(C(=O)c2ccccc2)c(-c2ccc(Cl)c(F)c2)c1C(=O)c1c[nH]c2ccccc12	none (no result: NRP1-CendR mod)
CCC/C(O)=C1\C(=O)CCCC1=NC(C)C(=O)O (centres undefined)	ADAM17 inh 10 | ADAM10 counter inactive | ADAM17 confirm inactive
CC(C)Nc1nc(Cl)nc(NNC(=O)C(C)Oc2ccccc2)n1 (centres undefined)	ADAM17 inh 9.0 | ADAM10 counter inactive | ADAM17 confirm inactive
Cc1ccc(C)c(Cc2c(C)nc(C)[nH]c2=O)c1	none
Fc1ccccc1Cn1nnc2c(-n3ccnc3)ncnc21	ADAM17 inh 8.7 | ADAM10 counter inactive | ADAM17 confirm inactive
Nc1ncnc2c1ncn2[C@@H]1O[C@H](CNCc2ccc(-c3cc(C(F)(F)F)ccc3Cl)o2)[C@@H](O)[C@H]1O	ADAM17 inh 10 | ADAM10 counter inactive | ADAM17 confirm inactive
CCOC(=O)NCc1ccc(S(=O)(=O)Nc2ccc(C)cc2)cc1	ADAM17 inh 11 | ADAM10 counter inactive | ADAM17 confirm inactive
C=CCSC1=C(C#N)C(c2ccccc2Cl)C(C(=O)c2cccs2)C(O)(C(F)(F)F)N1 (centres undefined)	ADAM17 inh 8.6 | ADAM10 counter inactive | ADAM17 confirm inactive

Bioassay records (PubChem)
